# Measurements published in PubChem BioAssay (EPA / NIEHS).
# Records with an inconclusive call do not appear. The source made the active and inactive calls. Rule for the calls, unless noted: active = hit-call score of the fitted dose curve at least 0.9, where 1 is the maximum; inconclusive = response in the unintended direction; inactive = score below 0.9.
# How the values were obtained:
# [1] = molecular target: Cytochrome P450 3A4 (Homo sapiens) (UniProt P08684); assay: NVS_ADME_hCYP3A4: NovaScreen (NVS) CYP450-related Enzyme Activity (ADME) Assay for human CYP3A4 (AID 2283110)
# Procedure, shortened: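 Cell-free assay using insect-cell-expressed human CYP3A4 with a fluorogenic substrate; fluorescence intensity was read 0.33 hour after dosing. Loss of signal relative to acetonitrile vehicle indicated inhibition. Primary single-concentration screen at 10 uM, in duplicate, then concentration series.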
# [2] = molecular target: human CYP1A2, CYP1A2 (gene 1544) (UniProt P05177); assay: NVS_ADME_hCYP1A2: NovaScreen (NVS) CYP450-related Enzyme Activity (ADME) Assay for human CYP1A2 (AID 2283102);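 note: potency for inhibition since loss of fluorescence marks reduced CYP1A2 activity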
# Procedure, shortened: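 Enzyme activity of insect-cell-expressed human CYP1A2 measured by fluorescence 0.5 h after compound addition, relative to acetonitrile. Compounds first tested in duplicate at 10 uM, actives followed up in concentration series.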
# [3] = molecular target: human CYP2C9, CYP2C9 (gene 1559) (UniProt P11712); assay: NVS_ADME_hCYP2C9: NovaScreen (NVS) CYP450-related Enzyme Activity (ADME) Assay for human CYP2C9 (AID 2283108)
# Procedure, shortened: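 Cell-free assay of recombinant human CYP2C9 produced in Sf9 cells, with enzyme activity read by fluorescence intensity 0.75 h after compound addition. Loss of signal versus an acetonitrile negative control indicates inhibition. Primary screen used 10 uM in duplicate; actives were retested in concentration series.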
# [4] = molecular target: Cytochrome P450 2C19 (Homo sapiens) (UniProt P33261); assay: NVS_ADME_hCYP2C19: NovaScreen (NVS) CYP450-related Enzyme Activity (ADME) Assay for human CYP2C19 (AID 2283113);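 for AC50: potency for inhibition seen as loss of fluorescent signal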
# Procedure, shortened: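 Compounds first screened in duplicate at 10 uM, then confirmed in concentration series. Insect-cell-expressed human CYP2C19 turned over a fluorogenic substrate, and fluorescence was read after 1 h. Inhibition taken as signal loss relative to acetonitrile.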
# [5] = molecular target: human CYP2B6, CYP2B6 (gene 1555) (UniProt P20813); assay: NVS_ADME_hCYP2B6: NovaScreen (NVS) CYP450-related Enzyme Activity (ADME) Assay for human CYP2B6 (AID 2283101)
# Procedure, shortened: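 Fluorescence-based enzyme activity of recombinant human CYP2B6, measured 1 h post-dose against acetonitrile vehicle baseline. Screened at a single concentration of 10 uM in duplicate before concentration-response follow-up.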
# [6] = molecular target: rat CYP2A2, Cyp2a2 (gene 24895) (UniProt P15149); assay: NVS_ADME_rCYP2A2: NovaScreen (NVS) CYP450-related Enzyme Activity (ADME) Assay for rat CYP2A2 (AID 2283116)
# Procedure, shortened: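 Cell-free recombinant rat CYP2A2 activity with fluorogenic substrate, fluorescence read 0.2 h after dosing. Chemicals screened at 10 uM in duplicate, hits then run in concentration-response up to 20 uM; signal loss versus acetonitrile baseline.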
# [7] = molecular target: human CYP1A1, CYP1A1 (gene 1543) (UniProt P04798); assay: NVS_ADME_hCYP1A1: NovaScreen (NVS) CYP450-related Enzyme Activity (ADME) Assay for human CYP1A1 (AID 2283100)
# Procedure, shortened: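 Chemicals were first tested in duplicate at 10 uM, and those passing a 30% inhibition threshold were rerun as concentration series topping at 20 uM. Fluorescence read-out of recombinant enzyme turnover after 1 h, relative to acetonitrile.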
# [8] = molecular target: human CYP2D6, CYP2D6 (gene 1565) (UniProt P10635); assay: NVS_ADME_hCYP2D6: NovaScreen (NVS) CYP450-related Enzyme Activity (ADME) Assay for human CYP2D6 (AID 2283107)
# Procedure, shortened: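 Fluorescence readout of recombinant CYP2D6 (insect-cell derived) activity after 1 h incubation with test chemical. Acetonitrile served as baseline, loss-of-signal direction. Single-concentration duplicate screening at 10 uM preceded concentration-response retesting.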
# [9] = molecular target: human CYP2C8, CYP2C8 (gene 1558) (UniProt P10632); assay: NVS_ADME_hCYP2C8: NovaScreen (NVS) CYP450-related Enzyme Activity (ADME) Assay for human CYP2C8 (AID 2283104; active = hit-call score of the fitted dose curve at least 0.9, where 1 is the maximum; inactive = score below 0.9)
# Procedure, shortened: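 Recombinant human CYP2C8 with fluorogenic substrate, 0.5 h, fluorescence intensity; signal loss fitted versus acetonitrile. Screened in duplicate at 10 uM, then actives run in concentration-response up to 20 uM.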
# [10] = molecular target: human CYP4F12, CYP4F12 (gene 66002) (UniProt Q9HCS2); assay: NVS_ADME_hCYP4F12: NovaScreen (NVS) CYP450-related Enzyme Activity (ADME) Assay for human CYP4F12 (AID 2283111)
# Procedure, shortened: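 Cell-free fluorescence assay of recombinant human CYP4F12 activity on a specific substrate, read 0.5 h after dosing. Primary screen in duplicate at 10 uM, then concentration series for actives; loss of signal fitted against acetonitrile negative control.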
# Chain of human CYP2C9, CYP2C9 (gene 1559) (P11712 whole entry, looked up): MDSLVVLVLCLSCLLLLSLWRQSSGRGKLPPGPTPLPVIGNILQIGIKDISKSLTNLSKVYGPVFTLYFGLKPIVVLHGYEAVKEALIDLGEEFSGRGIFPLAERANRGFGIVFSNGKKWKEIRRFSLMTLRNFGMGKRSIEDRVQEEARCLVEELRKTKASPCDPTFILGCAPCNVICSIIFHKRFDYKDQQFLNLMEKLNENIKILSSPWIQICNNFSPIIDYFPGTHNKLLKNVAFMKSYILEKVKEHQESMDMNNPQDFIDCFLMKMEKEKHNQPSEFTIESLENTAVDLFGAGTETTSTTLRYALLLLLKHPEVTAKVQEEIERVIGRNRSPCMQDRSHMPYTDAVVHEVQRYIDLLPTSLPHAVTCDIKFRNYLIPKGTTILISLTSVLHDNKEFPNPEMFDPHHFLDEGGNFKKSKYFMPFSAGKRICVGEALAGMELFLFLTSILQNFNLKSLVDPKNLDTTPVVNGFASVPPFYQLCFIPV
# Chain of Cytochrome P450 3A4 (Homo sapiens) (P08684 whole entry, looked up): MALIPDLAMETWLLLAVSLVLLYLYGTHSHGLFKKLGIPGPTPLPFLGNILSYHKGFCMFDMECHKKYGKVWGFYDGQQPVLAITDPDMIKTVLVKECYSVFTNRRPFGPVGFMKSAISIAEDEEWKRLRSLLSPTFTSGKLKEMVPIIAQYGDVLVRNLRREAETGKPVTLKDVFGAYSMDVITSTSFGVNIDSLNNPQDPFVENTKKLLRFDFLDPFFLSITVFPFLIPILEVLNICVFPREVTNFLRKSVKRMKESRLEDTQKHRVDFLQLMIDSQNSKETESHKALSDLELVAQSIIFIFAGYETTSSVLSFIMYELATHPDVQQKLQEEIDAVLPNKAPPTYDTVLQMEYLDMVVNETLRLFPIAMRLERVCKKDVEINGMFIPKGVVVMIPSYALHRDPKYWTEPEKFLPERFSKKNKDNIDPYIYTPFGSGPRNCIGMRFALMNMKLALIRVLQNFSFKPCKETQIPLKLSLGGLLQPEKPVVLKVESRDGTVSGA
# Chain of human CYP1A1, CYP1A1 (gene 1543) (P04798 whole entry, looked up): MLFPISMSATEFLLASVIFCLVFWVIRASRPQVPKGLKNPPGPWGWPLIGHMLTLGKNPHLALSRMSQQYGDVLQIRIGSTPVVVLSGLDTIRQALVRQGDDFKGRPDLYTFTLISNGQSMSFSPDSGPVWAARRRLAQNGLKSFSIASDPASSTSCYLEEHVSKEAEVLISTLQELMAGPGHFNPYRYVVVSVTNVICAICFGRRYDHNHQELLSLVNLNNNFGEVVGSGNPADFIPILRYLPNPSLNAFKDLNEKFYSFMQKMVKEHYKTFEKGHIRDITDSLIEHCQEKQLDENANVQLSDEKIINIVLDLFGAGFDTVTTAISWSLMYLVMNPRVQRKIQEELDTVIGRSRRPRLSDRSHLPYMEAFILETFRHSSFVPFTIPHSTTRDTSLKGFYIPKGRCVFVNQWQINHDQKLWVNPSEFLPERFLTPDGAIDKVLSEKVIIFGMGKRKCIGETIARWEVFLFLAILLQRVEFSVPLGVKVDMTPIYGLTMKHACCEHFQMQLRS
# Chain of human CYP1A2, CYP1A2 (gene 1544) (P05177 whole entry, looked up): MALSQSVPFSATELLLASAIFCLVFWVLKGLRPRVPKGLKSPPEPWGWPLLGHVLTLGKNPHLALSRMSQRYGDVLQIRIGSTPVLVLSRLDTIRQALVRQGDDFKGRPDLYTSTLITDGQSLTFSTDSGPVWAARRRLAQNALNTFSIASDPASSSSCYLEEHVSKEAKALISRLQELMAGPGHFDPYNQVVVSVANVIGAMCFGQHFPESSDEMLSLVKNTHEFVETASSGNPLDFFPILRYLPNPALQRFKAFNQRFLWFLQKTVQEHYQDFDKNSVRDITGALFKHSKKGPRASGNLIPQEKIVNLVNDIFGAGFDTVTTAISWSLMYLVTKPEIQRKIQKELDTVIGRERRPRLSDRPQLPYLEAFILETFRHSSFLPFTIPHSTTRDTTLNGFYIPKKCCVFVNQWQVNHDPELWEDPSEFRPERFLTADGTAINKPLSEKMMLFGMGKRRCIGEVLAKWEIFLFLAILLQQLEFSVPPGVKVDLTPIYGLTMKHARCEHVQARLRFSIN
# Chain of human CYP2D6, CYP2D6 (gene 1565) (P10635 whole entry, looked up): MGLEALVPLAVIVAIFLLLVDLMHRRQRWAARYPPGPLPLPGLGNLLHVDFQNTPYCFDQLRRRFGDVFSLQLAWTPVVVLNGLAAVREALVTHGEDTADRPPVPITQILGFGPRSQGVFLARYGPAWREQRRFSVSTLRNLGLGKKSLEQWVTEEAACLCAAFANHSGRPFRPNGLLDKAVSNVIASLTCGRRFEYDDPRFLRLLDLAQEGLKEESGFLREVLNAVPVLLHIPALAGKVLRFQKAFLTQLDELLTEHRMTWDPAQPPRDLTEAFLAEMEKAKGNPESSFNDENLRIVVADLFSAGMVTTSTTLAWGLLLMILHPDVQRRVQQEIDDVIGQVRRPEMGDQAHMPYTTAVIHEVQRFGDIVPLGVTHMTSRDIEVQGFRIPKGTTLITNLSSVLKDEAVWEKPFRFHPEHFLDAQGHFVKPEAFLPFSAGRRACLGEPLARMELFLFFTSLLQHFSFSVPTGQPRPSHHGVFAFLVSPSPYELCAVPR
# Chain of human CYP4F12, CYP4F12 (gene 66002) (Q9HCS2 whole entry, looked up): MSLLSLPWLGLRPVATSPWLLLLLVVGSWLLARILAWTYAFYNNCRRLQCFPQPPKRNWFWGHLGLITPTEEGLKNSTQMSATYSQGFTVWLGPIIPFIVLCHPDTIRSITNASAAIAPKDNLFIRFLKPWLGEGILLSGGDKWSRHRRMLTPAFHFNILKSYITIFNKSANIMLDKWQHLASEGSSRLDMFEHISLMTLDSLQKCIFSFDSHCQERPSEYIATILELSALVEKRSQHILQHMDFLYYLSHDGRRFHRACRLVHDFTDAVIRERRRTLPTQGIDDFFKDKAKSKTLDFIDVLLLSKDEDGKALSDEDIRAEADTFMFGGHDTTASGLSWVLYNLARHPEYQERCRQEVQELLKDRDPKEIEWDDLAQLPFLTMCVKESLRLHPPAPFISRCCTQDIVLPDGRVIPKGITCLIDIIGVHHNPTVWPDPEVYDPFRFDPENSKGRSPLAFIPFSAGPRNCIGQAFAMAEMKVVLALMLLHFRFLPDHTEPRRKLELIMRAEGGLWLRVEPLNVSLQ
# Chain of human CYP2B6, CYP2B6 (gene 1555) (P20813 whole entry, looked up): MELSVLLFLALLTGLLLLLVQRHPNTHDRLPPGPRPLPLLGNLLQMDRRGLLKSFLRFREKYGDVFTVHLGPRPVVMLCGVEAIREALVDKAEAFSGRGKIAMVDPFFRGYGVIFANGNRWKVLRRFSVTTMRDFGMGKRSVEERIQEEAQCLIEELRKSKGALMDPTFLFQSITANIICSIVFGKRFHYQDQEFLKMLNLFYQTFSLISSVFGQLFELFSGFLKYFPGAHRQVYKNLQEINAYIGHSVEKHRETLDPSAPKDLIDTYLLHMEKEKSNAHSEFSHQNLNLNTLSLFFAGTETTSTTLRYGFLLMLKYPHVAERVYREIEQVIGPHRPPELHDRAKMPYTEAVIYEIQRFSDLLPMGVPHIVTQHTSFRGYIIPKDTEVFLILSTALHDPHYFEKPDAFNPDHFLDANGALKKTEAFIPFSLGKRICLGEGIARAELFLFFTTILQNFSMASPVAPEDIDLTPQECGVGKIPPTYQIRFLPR
# Chain of human CYP2C8, CYP2C8 (gene 1558) (P10632 whole entry, looked up): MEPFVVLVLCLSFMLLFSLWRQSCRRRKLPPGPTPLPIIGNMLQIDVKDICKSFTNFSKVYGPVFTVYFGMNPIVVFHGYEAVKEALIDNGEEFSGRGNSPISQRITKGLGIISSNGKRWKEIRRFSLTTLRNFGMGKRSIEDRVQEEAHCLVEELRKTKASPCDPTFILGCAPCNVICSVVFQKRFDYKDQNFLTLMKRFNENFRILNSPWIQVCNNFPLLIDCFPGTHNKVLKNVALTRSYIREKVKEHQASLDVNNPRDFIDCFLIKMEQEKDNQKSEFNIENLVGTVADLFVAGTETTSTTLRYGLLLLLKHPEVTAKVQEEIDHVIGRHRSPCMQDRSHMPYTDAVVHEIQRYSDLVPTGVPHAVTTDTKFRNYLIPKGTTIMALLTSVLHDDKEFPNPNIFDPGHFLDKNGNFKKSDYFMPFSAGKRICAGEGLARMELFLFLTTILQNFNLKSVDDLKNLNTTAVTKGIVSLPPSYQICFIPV
# Chain of rat CYP2A2, Cyp2a2 (gene 24895) (P15149 whole entry, looked up): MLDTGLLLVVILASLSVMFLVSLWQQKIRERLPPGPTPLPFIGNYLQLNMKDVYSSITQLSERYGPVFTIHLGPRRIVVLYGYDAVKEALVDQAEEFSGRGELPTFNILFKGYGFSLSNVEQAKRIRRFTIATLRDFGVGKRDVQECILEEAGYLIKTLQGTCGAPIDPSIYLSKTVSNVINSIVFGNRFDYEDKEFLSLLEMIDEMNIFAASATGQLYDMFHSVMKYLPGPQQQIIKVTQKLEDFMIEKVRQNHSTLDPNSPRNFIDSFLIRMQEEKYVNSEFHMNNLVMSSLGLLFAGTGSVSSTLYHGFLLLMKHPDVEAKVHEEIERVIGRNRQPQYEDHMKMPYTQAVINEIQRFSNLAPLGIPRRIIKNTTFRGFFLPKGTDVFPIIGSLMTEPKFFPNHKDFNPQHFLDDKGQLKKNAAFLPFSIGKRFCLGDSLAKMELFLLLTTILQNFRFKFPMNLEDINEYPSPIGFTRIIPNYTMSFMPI
smiles,measurement,setting,value
Cc1cccc(C)c1N,outcome,[1],inactive
CC(C)(O)C(=O)Nc1ccc([N+](=O)[O-])c(C(F)(F)F)c1,AC50,[2],3.38 µM (active)
same,outcome,[3],inactive
same,AC50,[4],3.49 µM (active)
COc1ccc(O)c(C(C)(C)C)c1,outcome,[5],inactive
same,AC50,[3],10 µM (active)
same,AC50,[4],12.1 µM (active)
CN(C)CCO,outcome,[4],inactive
C[C@]12CCC(=O)C=C1CC[C@@H]1[C@@H]2CC[C@@]2(C)[C@H]1CC[C@]2(C)O,AC50,[4],9.15 µM (active)
same,AC50,[6],5.45 µM (active)
CO/C=C(/C(=O)OC)c1ccccc1COc1cccc(C(F)(F)F)n1,outcome,[7],inactive
same,outcome,[8],inactive
same,AC50,[3],6.85 µM (active)
same,AC50,[4],1 µM (active)
CCC(C)(CC)c1cc(NC(=O)c2c(OC)cccc2OC)on1,outcome,[9],inactive
same,AC50,[3],2.79 µM (active)
same,AC50,[4],5.05 µM (active)
CC(c1ccc(O)cc1)(c1ccc(O)cc1)c1ccc(O)cc1,AC50,[4],1.73 µM (active)
CCOC(=O)C(O)(c1ccc(Cl)cc1)c1ccc(Cl)cc1,AC50,[4],0.596 µM (active)
CCC(C)c1cc([N+](=O)[O-])cc([N+](=O)[O-])c1O (centres undefined),AC50,[4],15.2 µM (active)
Cc1cc2c3c(c1)C(c1ccccc1)=N[C@@H](NC(=O)c1ccncc1)C(=O)N3CC2,outcome,[1],inactive
Oc1ccc(C(c2ccc(O)cc2)(C(F)(F)F)C(F)(F)F)cc1,AC50,[5],4.71 µM (active)
same,AC50,[3],0.406 µM (active)
same,AC50,[1],7.65 µM (active)
same,AC50,[10],3.97 µM (active)
same,AC50,[4],0.145 µM (active)
Nc1ccc(-c2ccc(N)cc2)cc1,AC50,[7],3.1 µM (active)
same,AC50,[3],10 µM (active)
same,AC50,[4],8.09 µM (active)
O=C(O)C(F)(F)C(F)(F)C(F)(F)C(F)(F)C(F)(F)C(F)(F)C(F)(F)C(F)(F)C(F)(F)F,AC50,[3],1.12 µM (active)
CCCCCCCCCC[N+](C)(C)CCCCCCCCCC,AC50,[2],14.3 µM (active)
same,AC50,[8],1.38 µM (active)
same,AC50,[1],9.61 µM (active)
same,AC50,[4],6.37 µM (active)
Clc1ccc(C(c2ccccc2Cl)C(Cl)(Cl)Cl)cc1 (centres undefined),AC50,[7],5.21 µM (active)
CC(C)C(=O)OCC(C)(C)C(OC(=O)C(C)C)C(C)C (centres undefined),AC50,[10],6.26 µM (active)
O=C(O)C(F)(F)C(F)(F)C(F)(F)C(F)(F)C(F)(F)C(F)(F)C(F)(F)C(F)(F)F,AC50,[3],0.643 µM (active)
O=S(=O)(O)C(F)(F)C(F)(F)C(F)(F)C(F)(F)C(F)(F)C(F)(F)F,AC50,[2],9.34 µM (active)
same,AC50,[3],0.0791 µM (active)
